# Source: PubChem
# The list is not random: actives were taken first. Their share in the collection is about 21%.
# Cycloheximide cs: counter-screen for Shiga toxin inhibitors: cycloheximide protein synthesis inhibition; cell reporter, cycloheximide protein synthesis inhibition counterscreen; max response, %; 12% of 300,000 active; AID 2314; in the data active = max response mostly above about 13%, no sharp cut-off; inactive = mostly below about 14%; note: read at 38.3 µM for the half of the compounds with a filed dose; 0% is about no effect
# NS1 inh: inhibitors of influenza NS1 protein function; Potency, µM (titrated, usually from 46.1 µM), for inactives: at the top dose activity, positive = more growth; 0.4% of 270,000 active; AID 2326; calls by dose curve; note: potency is the fitted concentration of half-maximal effect; actives are rising curves; nearly all actives have a fitted effect of over 50% in size
#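 Compounds were scored for reversing the slow growth caused by influenza A NS1 in S. cerevisiae, measured by optical density at 600 nm. Assay medium contained 2% galactose at pH 6.0; NS1-free yeast of the same strain were the positive control.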
# Shiga inhibitor: Shiga toxin inhibition. Vero cells, Shiga toxin protein synthesis inhibition reporter. inhibition, % at 38.7 µM. 9.2% of 290,000 active. AID 2315; in the data active = inhibition mostly above about 28%, no sharp cut-off; inactive = mostly below about 43%; note: 0% is about no effect
# Sm TGR inh: blocks Schistosoma mansoni thioredoxin glutathione reductase. Q962Y6. purified TGR, DTNB reduction, TNB absorbance 405 nm. Potency, µM (top dose mostly 114 µM), inactives show top-dose activity change, negative = inhibition, usual class: inhibitors. 3% of 360,000 active. AID 485364; note: potency is the fitted concentration of half-maximal effect; % is set by controls: 0 for no effect and ±100 for the full control effect; nearly all actives have a fitted effect of over 60% in size
#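 TGR 20 nM + NADPH 100 uM (dispensed conc.), cpd preinc 15 min RT; start with NADPH (500 uM addition) then DTNB (15 mM addition). Kinetic TNB absorbance, 405 nm filter. Four-parameter Hill fit across titration.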
# Pf growth 48h: P. falciparum growth inhibition at 48 hours (one generation); Potency, µM (highest dose often 28.7 µM), inactives show at the top dose activity change, negative = inhibition, most hits filed as inhibitors; 5.9% of 310,000 active; P. falciparum luciferase growth in erythrocytes, 48 h; note: potency is the fitted concentration of half-maximal effect; % is set by controls: 0 for no effect and ±100 for the full control effect
#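 Parasite viability was followed by luminescence of a genomically integrated firefly luciferase. Cultures held 0.1% parasitemia at 2% hematocrit (final), incubated under 5% CO2 at 37 C.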
# Pf growth 96h: P. falciparum growth inhibition at 96 hours. P. falciparum luciferase reporter growth, 96 h. Potency, µM (titrated, usually from 28.7 µM), inactives show at the top dose activity change, negative = inhibition, hits mostly inhibitors. 6.9% of 320,000 active; note: potency is the fitted concentration of half-maximal effect; % is set by controls: 0 for no effect and ±100 for the full control effect
#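 96 h incubation, 37 C, 5% CO2, of luciferase-reporter P. falciparum-infected RBCs (2% hematocrit, 0.05% parasitemia final) with test compounds; endpoint luminescence.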
# * hit, by the source's call; ? = inconclusive; / = no result shown; + = active, no number; [ ] = remark or other dose. Unless noted, calls come from the whole dose curve; as a rule, active = well fitted curve in the direction sought with a large enough effect; inconclusive = small, poorly fitted or top-dose-only effect, or another doubt; inactive = no such curve, though single readings can be large; an effect the other way counts as inactive or inconclusive.
SMILES,Cycloheximide cs,NS1 inh,Shiga inhibitor,Sm TGR inh,Pf growth 48h,Pf growth 96h
O=C(COc1ccccc1)OCC(=O)N1CCCc2ccccc21,/,/,/,-1%,7%,33%
CCOC(=O)C1CCN(c2cc(=O)n(-c3ccccc3Cl)c(=O)[nH]2)CC1,-3,6%,-3,-14%,1.9µM*,13%
Cc1nn(-c2ccccc2)c2nc(-c3cccs3)cc(C(=O)NN)c12,-5,/,9,10%,-17%,?
NCCCC(N)CC(=O)NC1CNC(=O)C(C2CC(O)N=C(N)N2)NC(=O)/C(=C/NC(N)=O)NC(=O)C(CO)NC(=O)C(CO)NC1=O (centres undefined),/,/,/,/,3%,7%
CS(=O)(=O)N(CC(=O)N1CCCC1)Cc1ccc(F)cc1,-3,4%,-9,40µM*,42%,?
COc1cccc(CN(C)CC(=O)Nc2cc(S(=O)(=O)N3CCCC3)ccc2Cl)c1OC,/,/,/,3%,12µM*,?
CCOC(=O)C1(Nc2nccs2)Sc2ccccc2NC1=O (centres undefined),1,3%,-6,-3%[11.4 µM],/,?
CN1CCN(S(=O)(=O)c2ccc3c(c2)NC(=O)CS3)CC1,-5,19%,-3,4%,45%,?
COC(=O)C1C(=O)c2c([nH]c(C(=O)OC3CCCCCC3)c2C)CC1C (centres undefined),25*,3%,57*,2%,-37%,8.3µM*
O=C(NCc1nnc(SCC(=O)N2CCCCCC2)o1)c1ccccc1F,10,6%,-2,-9%,17%,-16%
COCCNC(=O)c1cc(-c2ccccc2OC)on1,17*,-29%,131,6%,/,?
Cc1cc(C)nc(SCC(=O)NNS(=O)(=O)c2ccc(C#N)cc2)n1,/,/,/,6%,0%,45%
Cc1ccc(-c2cc(Cc3ccc(F)cc3)c(=O)[nH]n2)cc1,20*,-37%,29,2%,6%,27%
COc1ccc(-c2cnnc(N/N=C/c3ccc(-c4ccc([N+](=O)[O-])cc4)o3)n2)cc1,1,/,21,-13%,2.9µM*,8%
C/C(=N\NC(=O)C1(C)CC1(Br)Br)c1ccc(NC(=O)C2CCC2)cc1 (centres undefined),-2,9%,-2,0%,?,5.2µM*
COc1ccc(OC(=O)C(C)N2C(=O)c3ccccc3C2=O)cc1 (centres undefined),-2,-23%,/,?,-2%,30%
COc1ccccc1N1CCN(C(=O)c2cn(C)c3ccc(S(=O)(=O)N4CCOCC4)cc3c2=O)CC1,-5,-10%,-5,-8%,-2%,?
Cc1ccc(OCc2ccc([N+](=O)[O-])cc2)c([N+](=O)[O-])n1,-1,-2%,-11,6%,15%,-12%
N#CC(C#N)=Cc1ccc(NC(=O)c2ccc(Br)cc2)cc1,47*,-45%,75*,2.5µM*,11%,7%
Cc1cc(C)n(C(=O)CNC(=O)c2ccccc2Br)n1,-1,-7%,-2,-7%,13%,25%
O.O.O.O.O.O.O.O=S(=O)([O-])[O-].[Co+2],/,/,/,/,6.7µM*,1.7µM*
CCCCOc1ccc(C(=O)NCC(=O)NCC(c2ccc(OC)cc2)N2CCCC2)cc1 (centres undefined),/,/,/,0%,?,?
CCN1CCN(C(=O)/C=C/c2ccc(OC)c(OC)c2)CC1,6,18%,-2,1%,29%,?
CC(C)CC(=O)NCC1(N(C)C)CCCCC1,/,/,/,-5%,/,/
CCc1cc(CNC(=O)c2cc(COc3ccc(C)nc3)on2)on1,44*,-9%,59*,-30%,-2%,-4%
SMILES,Cycloheximide cs,NS1 inh,Shiga inhibitor,Sm TGR inh,Pf growth 48h,Pf growth 96h
COc1cccc(CNC(=O)CCCn2ncn3c(cc4occc43)c2=O)c1,2,-4%,-3,-12%,?,4.7µM*
O=C(Sc1cccc2cccnc12)c1ccc(F)cc1,10,/,28,?,6.6µM*,?
CCN(CC)S(=O)(=O)c1ccc(/C=C/C(=O)OCC(=O)N(C(C)C)C(C)C)cc1,-2,0%,-13,7%,31%,9%
CCN1CCN(Cc2nc3c(c(=O)n(C)c(=O)n3C)n2CCc2ccccc2)CC1,-2,6%,-12,-25%,4%,12µM*
CN(C)c1ccc(C(=O)/C=C/c2cccnc2)cc1,46*,-4%,82*,-30%,-2%,8%
COc1ccc2[nH]cc(C(=O)CN(C)CCc3ccc(OC)c(OC)c3)c2c1,-4,9%,-5,13µM*,-29%,-17%
Cc1nnc(SCC(=O)Nc2nc(-c3ccc(F)cc3)cs2)[nH]c1=O,21*,1%,45,/,24%,-11%
O=C(COc1ccccc1)N1CCc2ccccc21,31*,-6%,76*,-17%,91%,4%
Cc1cc(NC(=O)CSc2nc3ccccc3s2)no1,1,-11%,7,-6%,6%,/
CC1=C/C(=N\NC(=O)c2ccccc2)CC1,43*,1%,+,0%,32%,21%
COC(=O)c1ccccc1NC(=S)N(Cc1ccc2c(c1)OCO2)Cc1cc2cc(OC)ccc2[nH]c1=O,-1,22%,-6,-4%,?,31%
Clc1ccc(OCCSc2ncccn2)c2ccccc12,39*,-4%,91*,11%,15%,14%
CCCN(CCC)Cc1c(C(=O)N/N=C/c2ccc(C)o2)nnn1-c1nonc1N,-4,-1%,-11,-4%,5%,?
CC(C)(CO)Nc1nc(Nc2ccccc2)nc(Nc2ccccc2)n1,-1,-9%,-5,3%,13µM*,7.4µM*
COc1ccc(/C=C2\NC(=S)N(CC3CCCO3)C2=O)c(OC)c1 (centres undefined),23*,-10%,34,-1%,12%,13%
CN(C)c1ccc(C(=O)OCC(=O)NCCC2=CCCCC2)cc1,1,/,10,3%,-12%,4%
Cc1ccc(C(=O)Nc2cc(Cl)ccc2Oc2ccccc2)cc1[N+](=O)[O-],-2,9%,10,16%,13µM*,?
Cc1cccc(NC(=O)Nc2ccc(Cl)c(Cl)c2)n1,27*,-13%,72*,20%,210%,-21%
CCNC(=O)C1CCN(c2nnc(C)c3c(C)n(-c4ccc(OC)cc4)nc23)CC1,/,/,/,19%,/,/
CC(C)(C)c1nnc(SCC(=O)c2ccccc2)n(N)c1=O,57*,?,63*,-10%,17%,14%
CCN(C(=O)CCNC(=O)Cn1cnc2ccccc2c1=O)c1ccccc1F,4,4%,-10,-1%,23%,?
C=CCOc1c(Br)cc(CNc2ccc3[nH]c(=O)[nH]c3c2)cc1OCC,0,6%,25,-13%,2%,10µM*
CC(C)c1ccc(S(=O)(=O)N2CCC(C(=O)NCC3(N(C)C)CCCCC3)CC2)cc1,-2,-2%,-35,-2%,?,?
O=C(N/N=C/c1cccc(O)c1)c1ccc(COc2ccc3c(c2)CCC3)o1,35*,-5%,57*,0%,/,-24%
CC(=O)Nc1ccc(Nc2nc(Cl)nc(Nc3ccc(NC(C)=O)cc3)n2)cc1,9,1%,13,35µM*,-5%,4%
CN(C)c1ccc(-c2c(C3C4C=CCCC4(C)C(=O)N3Cc3ccccc3)ccc3ccccc23)cc1 (centres undefined),14,/,13,/,/,/
O=C(N/N=C/c1ccc(O)cc1)c1cc(C2CC2)[nH]n1,12,0%,-30,1%,7%,14%
C[N+]1(CCC[N+]2(C)C[C@H]3[C@H](C2)[C@H]2C=C[C@@H]3CC2)CCOCC1 (some centres undefined),/,5%,/,/,/,/
